From the supplement of paper PMC8728848
Shown is part of a subset that was picked to be rich in the strongest signals.

Columns and labels:
Test in all cases: glycan array binding signal (z-score within array); higher = stronger binding
Conditions in all cases: glycan notation: IUPAC condensed, linker removed
[1] = biological target: Fuc(a1-2)Gal(b1-3)GalNAc(b1-3)Gal(a1-4)Gal(b1-4)Glc
Outline: (§1)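 Arrays were curated from the Consortium for Functional Glycomics database, 3228 in total, and kept only where the protein sequence was available. Binding is expressed as a within-array Z-score. This score was averaged across arrays of the same protein sequence at different concentrations or buffers and across linkers, and negative values can be read as non-binding.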

[2] = biological target: Fuc(a1-2)Gal(b1-3)GlcNAc(b1-3)[Neu5Ac(a2-6)Gal(b1-4)GlcNAc(b1-6)]Gal(b1-4)Glc
Outline: as §1

[3] = biological target: Fuc(a1-2)Gal(b1-3)[Fuc(a1-4)]GlcNAc(b1-2)Man(a1-3)[Fuc(a1-2)Gal(b1-3)[Fuc(a1-4)]GlcNAc(b1-2)Man(a1-6)]Man(b1-4)GlcNAc(b1-4)[Fuc(a1-6)]GlcNAc(b1-4)[Fuc(a1-6)]GlcNAc
Outline: as §1

[4] = biological target: Fuc(a1-2)Gal(b1-4)[Fuc(a1-3)]GlcNAc(b1-3)GalNAc
Outline: as §1

[5] = biological target: Fuc(a1-2)Gal6S(b1-3)GlcNAc6S
Outline: as §1

[6] = biological target: Fuc(a1-2)[Gal(a1-3)]Gal(b1-4)[Fuc(a1-3)]Glc
Outline: as §1

[7] = biological target: Fuc(a1-2)[Gal(a1-4)]Gal(b1-4)GlcNAc
Outline: as §1

[8] = biological target: Fuc(a1-2)[GalNAc(a1-3)]Gal(b1-3)GalNAc(b1-3)Gal(a1-4)Gal(b1-4)Glc
Outline: as §1

[9] = biological target: Fuc(a1-2)[GalNAc(a1-3)]Gal(b1-4)GlcNAc(b1-3)Gal(b1-4)GlcNAc(b1-3)Gal(b1-4)GlcNAc
Outline: as §1

[10] = biological target: Fuc(a1-2)[GalNAc(a1-3)]Gal(b1-4)GlcNAc(b1-3)GalNAc
Outline: as §1

[11] = biological target: Fuc(a1-2)[GalNAc(a1-3)]Gal(b1-4)[Fuc(a1-3)]GlcNAc(b1-3)GalNAc
Outline: as §1

[12] = biological target: Fuc(a1-3)[Gal(b1-4)]GlcNAc(b1-2)Man
Outline: as §1

[13] = biological target: Fuc(a1-3)[Gal3S(b1-4)]GlcNAc
Outline: as §1

[14] = biological target: Fuc(a1-3)[GalNAc(b1-4)]GlcNAc
Outline: as §1

[15] = biological target: Fuc(a1-4)GlcNAc
Outline: as §1

[16] = biological target: Gal(b1-3)GalNAc(b1-3)Gal
Outline: as §1

[17] = biological target: Gal(b1-3)GlcNAc(b1-3)Gal(b1-4)[Fuc(a1-3)]GlcNAc
Outline: as §1

[18] = biological target: Gal(b1-3)[Neu5Ac(b2-6)]GalNAc
Outline: as §1

[19] = biological target: Gal(b1-4)Glc6S
Outline: as §1

[20] = biological target: Gal(b1-4)GlcNAc(b1-3)Gal(b1-3)GlcNAc
Outline: as §1

[21] = biological target: Gal(b1-4)GlcNAc(b1-3)Gal(b1-4)GlcNAc(b1-2)[Gal(b1-4)GlcNAc(b1-3)Gal(b1-4)GlcNAc(b1-6)]Man(a1-6)[Gal(b1-4)GlcNAc(b1-3)Gal(b1-4)GlcNAc(b1-2)Man(a1-3)]Man(b1-4)GlcNAc(b1-4)GlcNAc
Outline: as §1

[22] = biological target: Gal(b1-4)GlcNAc(b1-3)Gal(b1-4)[Fuc(a1-3)]GlcNAc(b1-3)Gal(b1-4)[Fuc(a1-3)]GlcNAc
Outline: as §1

[23] = biological target: Gal(b1-4)GlcNAc(b1-3)[Gal(b1-4)GlcNAc(b1-6)]Gal(b1-4)GlcNAc
Outline: as §1

[24] = biological target: Gal(b1-4)GlcNAc(b1-3)[GlcNAc(b1-6)]Gal(b1-4)GlcNAc
Outline: as §1

[25] = biological target: Gal(b1-6)Gal
Outline: as §1

[26] = biological target: Gal3S(b1-4)Glc
Outline: as §1

[27] = biological target: Gal3S6S(b1-4)GlcNAc6S
Outline: as §1

[28] = biological target: GalNAc(b1-3)Gal
Outline: as §1

[29] = biological target: GalNAc(b1-3)Gal(a1-4)Gal(b1-4)GlcNAc
Outline: as §1

[30] = biological target: GalNAc(b1-6)GalNAc
Outline: as §1

[31] = biological target: GlcNAc(b1-3)Gal(b1-4)GlcNAc(b1-3)Gal(b1-4)GlcNAc(b1-2)[GlcNAc(b1-3)Gal(b1-4)GlcNAc(b1-3)Gal(b1-4)GlcNAc(b1-6)]Man(a1-6)[GlcNAc(b1-3)Gal(b1-4)GlcNAc(b1-3)Gal(b1-4)GlcNAc(b1-2)Man(a1-3)]Man(b1-4)GlcNAc(b1-4)[Fuc(a1-6)]GlcNAc
Outline: as §1

[32] = biological target: GlcNAc(b1-3)Gal(b1-4)GlcNAc(b1-3)Gal(b1-4)GlcNAc(b1-3)Gal(b1-4)GlcNAc(b1-2)Man(a1-3)[GlcNAc(b1-3)Gal(b1-4)GlcNAc(b1-3)Gal(b1-4)GlcNAc(b1-3)Gal(b1-4)GlcNAc(b1-2)Man(a1-6)]Man(b1-4)GlcNAc(b1-4)GlcNAc
Outline: as §1

[33] = biological target: GlcNAc(b1-3)Gal(b1-4)GlcNAc(b1-3)Gal(b1-4)GlcNAc(b1-3)Gal(b1-4)GlcNAc(b1-3)Gal(b1-4)GlcNAc(b1-2)Man(a1-3)[GlcNAc(b1-3)Gal(b1-4)GlcNAc(b1-3)Gal(b1-4)GlcNAc(b1-3)Gal(b1-4)GlcNAc(b1-3)Gal(b1-4)GlcNAc(b1-2)Man(a1-6)]Man(b1-4)GlcNAc(b1-4)[Fuc(a1-6)]GlcNAc
Outline: as §1

[34] = biological target: GlcNAc(b1-3)[GlcNAc(b1-6)]Gal(b1-4)GlcNAc
Outline: as §1

[35] = biological target: Kdn(a2-3)Gal(b1-3)GalNAc
Outline: as §1

[36] = biological target: Man(a1-3)[Man(a1-6)]Man
Outline: as §1

[37] = biological target: Man(a1-3)[Man(a1-6)]Man(a1-6)[Man(a1-3)]Man
Outline: as §1

[38] = biological target: Man(a1-6)Man
Outline: as §1

[39] = biological target: Neu5Ac(a2-3)Gal(b1-3)]Neu5Ac(a2-3)Gal(b1-4)]GlcNAc
Outline: as §1

[40] = biological target: Neu5Ac(a2-3)Gal(b1-4)Glc
Outline: as §1

[41] = biological target: Neu5Ac(a2-3)Gal(b1-4)GlcNAc(b1-3)Gal
Outline: as §1

[42] = biological target: Neu5Ac(a2-3)Gal(b1-4)GlcNAc(b1-3)Gal(b1-4)[Fuc(a1-3)]GlcNAc
Outline: as §1

[43] = biological target: Neu5Ac(a2-3)Gal(b1-4)GlcNAc(b1-3)GalNAc
Outline: as §1

[44] = biological target: Neu5Ac(a2-3)Gal(b1-4)[Fuc(a1-3)]GlcNAc(b1-3)Gal(b1-4)GlcNAc
Outline: as §1

[45] = biological target: Neu5Ac(a2-3)Gal(b1-4)[Fuc(a1-3)]GlcNAc(b1-3)GalNAc
Outline: as §1

[46] = biological target: Neu5Ac(a2-3)[GalNAc(b1-4)]Gal(b1-4)GlcNAc(b1-3)GalNAc
Outline: as §1

[47] = biological target: Neu5Ac(a2-6)Gal(b1-4)GlcNAc
Outline: as §1

[48] = biological target: Neu5Ac(a2-6)Gal(b1-4)GlcNAc(b1-2)Man(a1-3)[GlcNAc(b1-2)Man(a1-6)]Man(b1-4)GlcNAc(b1-4)GlcNAc
Outline: as §1

[49] = biological target: Neu5Ac(a2-6)Gal(b1-4)GlcNAc(b1-3)Gal(b1-4)GlcNAc(b1-3)[Neu5Ac(a2-6)Gal(b1-4)GlcNAc(b1-3)Gal(b1-4)GlcNAc(b1-6)]GalNAc
Outline: as §1

[50] = biological target: Neu5Ac(a2-6)Gal(b1-4)GlcNAc(b1-3)Gal(b1-4)GlcNAc(b1-6)[Gal(b1-3)]GalNAc
Outline: as §1

[51] = biological target: Neu5Ac(a2-8)Neu5Ac(a2-3)Gal(b1-4)GlcNAc
Outline: as §1

[52] = biological target: Neu5Ac(a2-8)Neu5Ac(a2-8)Neu5Ac(a2-3)Gal(b1-4)Glc
Outline: as §1

[53] = biological target: Neu5Gc(a2-3)Gal(b1-4)GlcNAc
Outline: as §1

[54] = biological target: Neu5Gc(a2-8)Neu5Ac(a2-3)Gal(b1-4)GlcNAc
Outline: as §1

B1: GS13814A-bth-462-26-462 (Bacteroides thetaiotaomicron) (protein)
chain: DDRDNLMVNDQIGLLHSTYTETEIFRGMDTPYQLFVIKSGKGKQETEVSISVDETVLQSYNTDNGTSIQLLPSDCYTILQPALRLNDSDYRKAFDIKWNADRLSDLLSTGKEYGLPIQMSVVQNFISADDERLKTIIVPTIKEPYLQMDVPGMSPVTDFMPTFGDLNERELFVKIRTNYSNDEDISFQIEVDPQLVIDYNTAHGTAYKMLPESSFTVDNKGVILTGMKETFIKIKYHKKGLIPEEGTYLFGDYVLPLRITSVSKYGISPDAASKLYTVKFQPDPIDKKGWSVIDFNNCCTQDGGWYLNMGWGVESLIDNNPGTQWLCRWDVKEPLPYYFVFDMGKEYTLFRFGFANPVAPAAHVWAGTSKAGYVEASIDNENWVKLKDWTSPKIGEPNVNMDVPATQARYIRFVITDTYPTYDGLRVSLGEVYAWGM
glycan array binding signal (z-score) [1]: -0.308
glycan array binding signal (z-score) [2]: -0.718
glycan array binding signal (z-score) [3]: 0.703
glycan array binding signal (z-score) [4]: 2.19
glycan array binding signal (z-score) [5]: 3.15
glycan array binding signal (z-score) [6]: 0.027
glycan array binding signal (z-score) [7]: 1.11
glycan array binding signal (z-score) [8]: 1.01
glycan array binding signal (z-score) [9]: -0.363
glycan array binding signal (z-score) [10]: -0.276
glycan array binding signal (z-score) [11]: 2.42
glycan array binding signal (z-score) [12]: 0.981
glycan array binding signal (z-score) [13]: 1.23
glycan array binding signal (z-score) [14]: 2.12
glycan array binding signal (z-score) [15]: 14.3
glycan array binding signal (z-score) [16]: 0.61
glycan array binding signal (z-score) [17]: 0.725
glycan array binding signal (z-score) [18]: -0.165
glycan array binding signal (z-score) [19]: -0.019
glycan array binding signal (z-score) [20]: -0.895
glycan array binding signal (z-score) [21]: -0.241
glycan array binding signal (z-score) [22]: 0.104
glycan array binding signal (z-score) [23]: -0.298
glycan array binding signal (z-score) [24]: -0.604
glycan array binding signal (z-score) [25]: 0.332
glycan array binding signal (z-score) [26]: -0.952
glycan array binding signal (z-score) [27]: 2.45
glycan array binding signal (z-score) [28]: -0.506
glycan array binding signal (z-score) [29]: 2.74
glycan array binding signal (z-score) [30]: -0.44
glycan array binding signal (z-score) [31]: 0.296
glycan array binding signal (z-score) [32]: -0.256
glycan array binding signal (z-score) [33]: 1.41
glycan array binding signal (z-score) [34]: -0.285
glycan array binding signal (z-score) [35]: 0.216
glycan array binding signal (z-score) [36]: 0.087
glycan array binding signal (z-score) [37]: -1
glycan array binding signal (z-score) [38]: 0.563
glycan array binding signal (z-score) [39]: 2.12
glycan array binding signal (z-score) [40]: 2.85
glycan array binding signal (z-score) [41]: -0.359
glycan array binding signal (z-score) [42]: -1.35
glycan array binding signal (z-score) [43]: -0.818
glycan array binding signal (z-score) [44]: 2.69
glycan array binding signal (z-score) [45]: 2.14
glycan array binding signal (z-score) [46]: -1.22
glycan array binding signal (z-score) [47]: -0.069
glycan array binding signal (z-score) [48]: 0.48
glycan array binding signal (z-score) [49]: -1.35
glycan array binding signal (z-score) [50]: -0.806
glycan array binding signal (z-score) [51]: -1.27
glycan array binding signal (z-score) [52]: -1.35
glycan array binding signal (z-score) [53]: 1.47
glycan array binding signal (z-score) [54]: -0.879
